Screening results as filed in PubChem.
Compounds with a hit are over-represented: about 10% of the library has one in this group of screens.
HEK cytotox: HEK 293 cell cytotoxicity | HEK 293 viability, ATP luminescence (CellTiter-Glo), 48-72 h | AID 1345083 | 6.6% of 94,000 active | Potency, µM (doses to about 115 µM), for the others: top-dose activity change, negative = cytotoxicity, usual class: inhibitors; note: nearly all actives have a fitted effect of over 60% in size
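Cytotoxicity was scored by loss of ATP-coupled luminescence (CellTiter-Glo) in HEK 293 cells. Compound treatment ran 48 or 72 hr at 37 degree Celsius, 5% CO2, 95% humidity.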
NIH3T3 tox: cytotoxic compounds in NIH 3T3 cells; NIH 3T3 viability, CellTiter-Glo ATP luminescence, 48-72 h; Potency, µM (titrated, usually from 96.7 µM), for the others: at the top dose activity change, negative = cytotoxicity, most hits filed as inhibitors; 4.3% of 94,000 active; AID 1345082; note: nearly all actives have a fitted effect of over 55% in size
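NIH 3T3 cells at 400 cells/well received 23 nL of compound by pintool and were incubated 48 or 72 h at 37 °C. Viability was read as ATP-coupled CellTiter-Glo luminescence.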
GPT2 inh: GPT2 alanine aminotransferase inhibition; Q8TD30; Recombinant GPT2, coupled pyruvate oxidase/HRP Amplex Red fluorescence; Potency, µM (titrated, usually from 57.7 µM), for the others: top-dose activity change, negative = inhibition, actives largely listed as inhibitors; 0.25% of 100,000 active; note: nearly all actives have a fitted effect of over 60% in size
Target sequence (Q8TD30 whole entry, looked up): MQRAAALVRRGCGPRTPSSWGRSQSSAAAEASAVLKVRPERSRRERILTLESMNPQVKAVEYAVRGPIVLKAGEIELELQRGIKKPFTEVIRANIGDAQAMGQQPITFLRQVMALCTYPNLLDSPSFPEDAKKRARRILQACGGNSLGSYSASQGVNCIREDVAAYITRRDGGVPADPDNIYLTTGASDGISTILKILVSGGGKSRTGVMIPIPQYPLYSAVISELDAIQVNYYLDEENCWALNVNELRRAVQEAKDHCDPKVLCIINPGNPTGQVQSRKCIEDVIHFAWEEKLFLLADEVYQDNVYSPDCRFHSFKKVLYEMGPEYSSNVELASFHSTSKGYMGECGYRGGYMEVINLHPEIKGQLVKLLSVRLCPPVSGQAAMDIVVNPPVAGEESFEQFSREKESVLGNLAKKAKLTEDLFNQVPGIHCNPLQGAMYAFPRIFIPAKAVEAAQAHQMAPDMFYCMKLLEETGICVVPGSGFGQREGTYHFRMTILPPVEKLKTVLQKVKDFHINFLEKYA
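Inhibition is scored from Amplex Red fluorescence generated when pyruvate oxidase and HRP act on pyruvate released by GPT2. Reactions contain 10ng/uL enzyme, 250uM a-KG and 2mM L-alanine and run 30 min at room temperature.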
NPR1 antag: antagonists of human natriuretic peptide receptor Npr1; Potency, µM (top dose mostly 46.3 µM), for the others: at the highest dose activity change, negative = inhibition, usual class: inhibitors; 1.6% of 76,000 active; P16066; HEK293 hNpr1 GloSensor cGMP, ANP-stimulated luminescence; calls by dose curve; note: nearly all actives have a fitted effect of over 60% in size
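HEK293 cells stably expressing human Npr1 and cGMP GloSensor pGS-40F, loaded 2 h with 2% GloSensor reagent, given compound 30 min at room temperature. Luminescence read before and 20 min after 0.1 nM hNppA.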
Luciferase inh: blocks purified firefly luciferase enzyme activity; 2.5% of 76,000 active; P08659; AID 1347043; purified P. pyralis luciferase, luminescence, biochemical; Potency, µM (doses to about 115 µM), actives largely listed as inhibitors; note: nearly all actives have a fitted effect of over 65% in size
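Cell-free enzyme assay, 10nM P. pyralis luciferase, luciferin and ATP each at 10uM. Inhibition profiled over a 6-point titration, read as luminescence.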
The depositor's hits bear a star; i = inactive; ? = inconclusive; / = no result shown; [ ] = another dose, or the depositor's remark. Unless noted, calls come from the whole dose curve; as a rule, active = well fitted curve in the direction sought with a large enough effect; inconclusive = small, poorly fitted or top-dose-only effect, or another doubt; inactive = no such curve, though single readings can be large; an effect the other way counts as inactive or inconclusive. % is set by controls: 0 for no effect and ±100 for the full control effect; potency is the fitted concentration of half-maximal effect.

SMILES	HEK cytotox	NIH3T3 tox	GPT2 inh	NPR1 antag	Luciferase inh
CC(=O)Nc1ccc2c(c1)CCC(=O)N2CC(C)C	3.3%	-5.4%	0.3%	0.0%	i
O=C1OC[C@@H]2CCN(Cc3cccnc3)Cc3ccc(F)cc3N12	i	i	-6.4%[88.5 µM]	3.7%[70.6 µM]	i
COCCCNC(=O)CNC(=O)c1ccc(-c2cnc3ccccc3c2)cc1	79.4µM*	-39.5%	/	/	/
CN(C)[C@@H]1CN(C(=O)c2ccncc2)CCC1(O)c1ccccc1 (some centres undefined)	4.6%	i	i	-3.2%	i
CN(Cc1nnc(C(=O)N2CCC[C@@H]2c2cccc(F)c2)n1-c1ccccc1)c1ccccc1	?	?	i	-3.4%	i
O=C(NCc1ccc(Cl)cc1)C1CCN(c2nccc(Nc3ccccc3F)n2)CC1	17.8µM*	28.2µM*	4.0%	/	/
Cc1cccc(N2CCN(C(=O)c3noc(-c4ccc5c(c4)OCO5)n3)CC2)c1	?	?	-1.7%	-1.1%	22.4µM*
O=C(O)COc1ccc(-c2nccc3c2C(=O)N(Cc2ccccc2)CC(COc2ccc4cccnc4c2)O3)cc1 (centres undefined)	4.7%	?	-19.2%	2.4%	?
Cc1nn(-c2ccc(C(F)(F)F)cc2)c(C)c1[C@@H]1C=C[C@@H](NC(=O)c2cccs2)C1	?	28.2µM*	-7.4%[88.5 µM]	-10.7%[70.6 µM]	?
COCCNC(=O)CCc1c(C)nn(-c2ccc(F)cc2)c1Oc1ccc(F)cc1F	?	25.1µM*	-5.0%	-5.7%	i
C[S+](=O)([O-])NC1CCN(Cc2ccc(-c3ccsc3)cc2)C1 (centres undefined)	?	?	i	/	/
COc1ccc(S(=O)(=O)NC[C@@H]2C=C(C)[C@H](CC(=O)N(C)Cc3cccnc3)C[C@H]2C(C)C)cc1	?	10µM*	-11.5%	-11.6%	i
COc1ccc(-c2nc(-c3c(C)noc3C)cc3c2cc(C)n3C)cn1	?	?	?	-12.2%[70.6 µM]	i
COc1ccc(-c2cc3[nH]ccc3c(C(=O)NCc3c(C)cc(C)[nH]c3=O)n2)cc1	?	?	-3.5%[88.5 µM]	?	?
COc1nccnc1NC1CCN(C(=O)Cc2ccccc2F)CC1	-5.6%	-3.0%	-13.8%	-0.8%	i
O=C(NC1CCCN(c2cc(-c3ccccc3)[nH]n2)C1)c1ccc(Cl)cc1 (centres undefined)	?	?	i	-11.5%	i
O=C1[C@H]2CN(Cc3ccc(C(F)(F)F)cc3)C[C@H]2C(=O)N1CCc1ccccc1	35.5µM*	22.4µM*	-5.1%	-28.9%	i
COCCCNC(=O)c1ccc2oc(-c3cccnc3)nc2c1	-2.5%[172 µM]	-6.0%[138 µM]	i	/	/
Cc1ccc(-c2cc(-c3cccnc3)nc3c(C)noc23)c(C)c1	79.4µM*	?	?	0.2%[70.6 µM]	?
COc1cccc(CNC(=O)C2CCN(c3nccc(Nc4ccccc4F)n3)CC2)c1	?	?	i	/	/
CCOc1ccccc1C(=O)NC1CCN(c2cnn(CC)c(=O)c2)CC1	-25.6%	?	i	-21.1%	i
COc1cccc(-c2cccc(C(=O)N3CCCC3C(=O)NCC(F)(F)F)c2)c1 (centres undefined)	-32.4%	-32.0%	i	/	/
CN(C)CC(C)(C)NC(=O)c1csc2nc(-c3cccc(C(F)(F)F)c3)cn12	44.7µM*	?	1.2%[11.5 µM]	-8.7%	i
O=C(c1cc2n(n1)CC(c1ccc(Cl)cc1)OC2)N1CCN(c2ccccc2)CC1 (centres undefined)	?	?	0.9%	20µM*	i
COCCNC(=O)C1(C)CN(C)Cc2ccc(Nc3ccccc3)nc21 (centres undefined)	?	-22.5%[138 µM]	-5.0%[88.5 µM]	-0.3%[70.6 µM]	i
O=C(c1nc(-c2ccc(F)cc2)c2ccccn12)N1CCOCC1	112µM*	-25.7%[138 µM]	1.7%[88.5 µM]	0.0%[70.6 µM]	i
CSc1ccc(-c2noc(-c3ncn4c3COC(c3ccc(F)cc3)C4)n2)cc1 (centres undefined)	31.6µM*	25.1µM*	i	-3.7%	i
Cc1ccc(S(=O)(=O)N(C)CC2CCOC2)cc1Cl (centres undefined)	-2.1%	-9.1%	i	1.5%	i
CS(=O)(=O)N1CCC(Cc2ccc(C(=O)NCCc3ccccc3)cc2)CC1	11.2µM*	?	-4.2%	/	/
